Reference: PubChem BioAssay (NCI)
Compounds without any hit were thinned out: in the full panel of roughly 83,000, 20% have a hit.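 A percent growth of 40 corresponds to 60% growth inhibition; 0 means no net growth; -100 means all cells died. Active threshold: below 10.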 Unmarked numbers belong to inactive results. The source made the active and inactive calls.

Legend:
Assay in all cases: NCI-60 one-dose screen, 48 h (100 = growth as untreated, 0 = no growth, -100 = all killed)
Settings in all cases: 10 µM unless noted
DU-145 prostate = test system: DU-145 prostate
K-562 leukemia = test system: K-562 leukemia
MALME-3M melanoma = test system: MALME-3M melanoma
MDA-MB-231 breast = test system: MDA-MB-231 breast
RXF 393 renal = test system: RXF 393 renal
SF-268 CNS = test system: SF-268 CNS
SF-295 CNS = test system: SF-295 CNS
SF-539 CNS = test system: SF-539 CNS
UACC-257 melanoma = test system: UACC-257 melanoma
M14 melanoma = test system: M14 melanoma
HCT-15 colon = test system: HCT-15 colon
HT29 colon = test system: HT29 colon
SNB-19 CNS = test system: SNB-19 CNS
U251 CNS = test system: U251 CNS
PC-3 prostate = test system: PC-3 prostate
UACC-62 melanoma = test system: UACC-62 melanoma
LOX IMVI melanoma = test system: LOX IMVI melanoma
SK-MEL-28 melanoma = test system: SK-MEL-28 melanoma
SK-MEL-5 melanoma = test system: SK-MEL-5 melanoma
SNB-75 CNS = test system: SNB-75 CNS

Compound	growth (DU-145 prostate)	growth (K-562 leukemia)	growth (MALME-3M melanoma)	growth (MDA-MB-231 breast)	growth (RXF 393 renal)	growth (SF-268 CNS)	growth (SF-295 CNS)	growth (SF-539 CNS)	growth (UACC-257 melanoma)	growth (M14 melanoma)	growth (HCT-15 colon)	growth (HT29 colon)	growth (SNB-19 CNS)	growth (U251 CNS)	growth (PC-3 prostate)	growth (UACC-62 melanoma)	growth (LOX IMVI melanoma)	growth (SK-MEL-28 melanoma)	growth (SK-MEL-5 melanoma)	growth (SNB-75 CNS) [%]
Nc1nc(N)c2c(n1)NC(c1ccc(Cl)cc1)C1CCc3ccccc3C1=N2 (centres undefined)	64.1%	31%	19.6%	76.8%	83.3%	72.3%	20.7%	54.3%	58.2%	70.4%	45.9%	41.9%	76.1%	51.1%	51.6%	55.2%	56.8%	91.3%	–	–
O=C(c1c[nH]c2ccccc12)c1n[nH]c(=S)n1-c1cccc(Br)c1	103%	84.6%	95.4%	76.9%	104%	95.4%	102%	106%	97.4%	99.3%	40.9%	96.2%	93.8%	97.3%	87.8%	51.9%	93.2%	105%	28%	–
N#Cc1c(Nc2ccc(N3CCOCC3)cc2)nc(SCC(=O)c2ccc(Br)cc2)nc1-c1ccccc1	106%	99.3%	111%	109%	126%	103%	104%	98.7%	102%	97.3%	103%	98.3%	117%	101%	86.1%	104%	100%	104%	102%	–
O=C(CCCCCCN1CC(=O)N2[C@H](c3ccc(Br)cc3)c3[nH]c4ccccc4c3C[C@@H]2C1=O)NO	57.5%	14.7%	20.4%	43.7%	42.4%	71.4%	67.2%	43.7%	34.9%	46.6%	103%	53%	57.1%	42.6%	39.1%	13.8%	12.3%	33.9%	26%	–
Nc1nc(N)c2c(n1)NC(c1cccc(Nc3ccnc4cc(C(F)(F)F)ccc34)c1)CC(c1ccccc1)=N2 (centres undefined)	71.9%	13.5%	67%	58.5%	44.9%	52.3%	50.1%	77.1%	69%	30.2%	23.7%	8.53% (active)	64.4%	36.5%	39.2%	73.8%	45.6%	84%	–	–
O=P(O)(O)OCC1OC(n2cnc3c(NCc4ccco4)ncnc32)C(O)C1O (centres undefined)	-58.5% (active)	63.3%	87.4%	-21.5% (active)	4.85% (active)	29.3%	34.7%	16.1%	77.6%	34.5%	5.11% (active)	16.7%	31.9%	38.3%	9.01% (active)	45.4%	-30.9% (active)	87%	40.2%	–
O=C(NC1CC(F)C1)c1cc2cccnc2n1-c1ccc(Cl)c(Cl)c1 (centres undefined)	106%	96.3%	113%	96.5%	102%	91.6%	95.1%	98%	96.9%	111%	96.6%	101%	95.2%	93.9%	89.8%	83.7%	89.6%	–	98.9%	–
C/C=C(/C)n1cnc2c(Nc3ccccn3)nc(Cl)nc21	109%	95.6%	106%	107%	105%	99.2%	104%	102%	97.6%	101%	103%	98.1%	107%	–	95.3%	95.8%	95.3%	105%	–	87.9
O=C1NC(=O)/C(=C/c2c(-c3ccccc3)nc3sc(COc4ccccc4)nn23)S1	105%	82.6%	102%	73.3%	112%	106%	94.3%	103%	104%	96.1%	97.2%	117%	95.6%	96.7%	111%	90%	57%	110%	97.9%	–
Cc1cccc2c1C[C@@]1(C2=O)C(c2ccc(C(C)(C)C)cc2)=NOS1=O (some centres undefined)	103%	77.8%	93.3%	86.1%	100%	94.7%	99.2%	108%	95.8%	88.8%	72.1%	98.1%	93.5%	88.2%	68.8%	73.8%	76.6%	110%	90.3%	–
C#Cc1cccc(Nc2nc(C)nc3cc(NC(=O)CCl)ccc23)c1	-95.8% (active)	0.173% (active)	-77.6% (active)	-73.1% (active)	-87.2% (active)	-67.2% (active)	-79.7% (active)	-92.8% (active)	-60.9% (active)	-27.5% (active)	-63.7% (active)	-84% (active)	-32.9% (active)	-93.9% (active)	-81.2% (active)	-46.5% (active)	-81.7% (active)	-81.9% (active)	–	–
C#CCn1cnc2cnc(Nc3cccc(NC(=O)C=C)c3)nc21	93.5% [6.25 µM]	5.9% [6.25 µM] (active)	76.7% [6.25 µM]	81.5% [6.25 µM]	86.6% [6.25 µM]	84.7% [6.25 µM]	72.4% [6.25 µM]	72.3% [6.25 µM]	61.5% [6.25 µM]	62% [6.25 µM]	91.7% [6.25 µM]	70.5% [6.25 µM]	88.3% [6.25 µM]	75.5% [6.25 µM]	9.21% [6.25 µM] (active)	62.5% [6.25 µM]	82.7% [6.25 µM]	82.2% [6.25 µM]	92.4% [6.25 µM]	–
Cc1ccc(Cl)cc1NC(=O)c1sc2nc3c(cc2c1N)C(=O)CCC3	77.4%	33.6%	81.1%	80%	42.1%	74.9%	4.01% (active)	47.7%	44.9%	62.9%	45.9%	28.8%	68.1%	59.1%	55.8%	53.1%	68.1%	67%	27%	–
CC(C)CCN(CCC(C)C)CC(O)c1cc2c(c3ccccc13)CCCC2 (centres undefined)	60.8%	43.5%	94.3%	37.7%	62.1%	71.9%	76.5%	82.1%	99.4%	89.3%	59.4%	32.2%	97.8%	72.9%	66.4%	49.8%	51.9%	–	72.7%	–
Cc1cccc(Oc2ccc(Nc3ncnc4ccc(NC(=O)CN5CCN(C)CC5)cc34)cc2Cl)c1	33.2%	-6.17% (active)	-72.6% (active)	-47.2% (active)	-65.6% (active)	42%	63.9%	-77.1% (active)	-66.4% (active)	-72.7% (active)	5.82% (active)	-30.1% (active)	28.4%	9.58% (active)	33.1%	-27.4% (active)	-94.2% (active)	-84.6% (active)	-76.7% (active)	–
